“And” between values parts separate entries of the source, which are not always exact repeats. Equal entries are not always repeated. Results filed as inconclusive are left out. Some compounds were tested as several samples or in several runs, with calls that do not always agree. The source made the active and inactive calls. Unless noted, calls follow the shape of the dose curve; as a rule, active = well fitted curve in the direction sought with a large enough effect in the repeat runs; inconclusive = weak or mixed curves; inactive = no such curve, though single readings can be large; an effect the other way counts as inactive or inconclusive.
Tests used:
[1] = target: Retinoic acid receptor RXR-alpha (Homo sapiens) (UniProt P19793); test: qHTS assay to identify small molecule agonists of the RXR signaling pathway (AID 1159527; calls by dose curve; also: nearly all actives have a fitted effect of over 35% in size; also: potency is read from the fitted curve at half-maximal effect)
Sequence of Retinoic acid receptor RXR-alpha (Homo sapiens) (P19793 whole entry, looked up): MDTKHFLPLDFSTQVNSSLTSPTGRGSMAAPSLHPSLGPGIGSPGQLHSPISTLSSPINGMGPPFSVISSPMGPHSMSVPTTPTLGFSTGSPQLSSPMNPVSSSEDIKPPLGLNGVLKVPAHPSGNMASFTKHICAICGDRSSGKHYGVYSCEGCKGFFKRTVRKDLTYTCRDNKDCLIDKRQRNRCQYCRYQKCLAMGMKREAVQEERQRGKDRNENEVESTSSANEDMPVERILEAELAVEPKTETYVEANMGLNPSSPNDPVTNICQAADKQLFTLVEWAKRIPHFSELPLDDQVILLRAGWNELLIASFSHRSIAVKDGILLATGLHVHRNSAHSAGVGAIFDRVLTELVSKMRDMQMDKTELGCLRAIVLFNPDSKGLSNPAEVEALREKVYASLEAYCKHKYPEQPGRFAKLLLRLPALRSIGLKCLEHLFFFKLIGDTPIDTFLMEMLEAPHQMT
Summary of the method: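 Fluorescence ratio readout (460 vs 530 nm) from GeneBLAzer RXR-alpha HEK 293T cells after 16 hr compound treatment; cells seeded 5 hr beforehand in low-serum, charcoal-stripped medium.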

[2] = qHTS assay to identify small molecule agonists of the RXR signaling pathway - cell viability counter screen (AID 1159529);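 also: HEK 293T cells carrying an RXR-alpha UAS beta-lactamase reporter; series mostly up to about 77 µM; nearly all actives have a fitted effect of over 50% in size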
Summary of the method: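 Viability read-out for the RXR-alpha agonist qHTS: luminescent CellTiter-Glo signal after 30 min at RT. HEK 293T bla reporter cells, 2% charcoal-stripped FBS, 16 hr compound incubation; tetraoctyl ammonium bromide as cytotoxic control.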

[3] = qHTS assay to identify small molecule antagonists of the retinoid acid receptor (RAR) signaling pathway - cell viability counter screen (AID 1159551); also: nearly all actives have a fitted effect of over 35% in size
Summary of the method: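 Following overnight attachment, C3RL4 reporter cells received DMSO-dissolved compounds and then retinol (1 uM final). Six hours later at 37 C, ATP content was measured by CellTiter-Glo luminescence.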

[4] = qHTS assay to identify small molecule antagonists of the retinoic acid receptor (RAR) signaling pathway (AID 1159552; also: nearly all actives have a fitted effect of over 50% in size)
Summary of the method: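 Using a RARE-driven luciferase construct in C3RL4 cells, retinol at 1 uM final provided the agonist stimulus while compounds were co-applied. After 6 hours at 37 C, luminescence was recorded to flag inhibitors of retinol signaling.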

[5] = qHTS assay to identify small molecule agonists of the retinoic acid receptor (RAR) signaling pathway (AID 1159553); also: potency is read from the fitted curve at half-maximal effect
Summary of the method: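 Cell line C3RL4, RARE luciferase reporter. Treatment: compounds in DMSO, 6 hr, 37 C, 5% CO2, after overnight plating. Detection: luminescence, 30 min RT after reagent.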

[6] = qHTS assay to identify small molecule antagonists of the estrogen related receptor (ERR) signaling pathway - cell viability counter screen (AID 1224818);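 also: series mostly up to about 46 µM; viability measured after 17.5 h of compound exposure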
Summary of the method: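 Here, ERR cells are plated at 2,000 cells per well, allowed 6 h to attach, and treated with compounds in DMSO for 17.5 h at 37 C. CellTiter-Fluor is then added and fluorescence read after 30 min.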

[7] = qHTS assay to identify small molecule antagonists of the estrogen related receptor (ERR) signaling pathway (AID 1224819;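 also: luminescence from an ERR-driven luciferase reporter measured with One-Glo reagent; series mostly up to about 46 µM; nearly all actives have a fitted effect of over 50% in size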)
Summary of the method: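 LOPAC library screened for antagonism as reduced One-Glo luminescence in ERR reporter cells (2,000/well). Compounds were added after 6 h pre-incubation and left 18 h at 37C; reading followed a 30 min room-temperature reagent step.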

[8] = qHTS assay to identify small molecule agonists of the estrogen related receptor (ERR) signaling pathway (AID 1224820)
Summary of the method: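 ERR reporter cell line (from NTP), 2,000 cells/well, incubated 6 h before compound addition, then 18 h at 37 C. Luminescence measured 30 min after One-Glo reagent at room temperature.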

[9] = test system: estrogen-related receptor alpha (ERRalpha) with PGC-1alpha coactivator, human; test: qHTS assay to identify small molecule antagonists of the estrogen related receptor signaling pathway with the pleiotropic PPARgamma coactivator (PGC) (AID 1224821; calls by dose curve;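 also: series mostly up to about 46 µM; lower luminescence signal means antagonism of PGC/ERR signalling; nearly all actives have a fitted effect of over 50% in size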)
Summary of the method: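 PGC/ERR reporter cell line, plated 6 h before compound addition, then exposed 18 h at 37 °C. Luciferase activity read by luminescence 30 min after One-Glo addition; decrease indicates antagonism.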

[10] = qHTS assay to identify small molecule antagonists of the estrogen related receptor signaling pathway with the pleiotropic PPARgamma coactivator (PGC) cell viability counter screen (AID 1224822;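 also: series mostly up to about 46 µM; viability read after 17.5 h compound exposure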)
Summary of the method: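 qHTS format, DMSO compound stocks pin-transferred onto PGC/ERR cells 6 h after plating; 17.5 h exposure at 37 C, then CellTiter-Fluor fluorescence.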

Measured: Potency

CC(C)CC(=O)CC(C)CC(C)C (configuration not stated)
inactive: [1] | [2] | [3] | [4] | [5]

CCCCCCC=O
inactive: [1] | [2] | [3] | [5]

CCCCCCCO
inactive: [1] | [2] | [3] | [4] | [5]

CC(C)CC(C)O (configuration not stated)
inactive: [1] | [2] | [3] | [4] | [5]

CN(C)CCOC(=O)COc1ccc(Cl)cc1
inactive: all assays above

Cc1ccc(S(=O)(=O)N=C=O)cc1
inactive: [1] | [2] | [3] | [4] | [5]

OCc1ccccc1
inactive: [1] | [2] | [3] | [4] | [5]

C=CC(=O)OCCC(=O)O
inactive: [1] | [2] | [3] | [4] | [5]

CCNc1ccccc1
inactive: [1] | [2] | [3] | [4] | [5]

CC1(C)S[C@@H]2[C@H](NC(=O)COc3ccccc3)C(=O)N2[C@H]1C(=O)O
inactive: [1] | [2] | [3] | [4] | [5]

C[C@]12CCC(=O)C=C1CC[C@@H]1[C@@H]2[C@@H](O)C[C@@]2(C)[C@H]1CC[C@]2(O)C(=O)CO
not listed: [7] | [8] | [9]
inactive: all other assays above

C=CC(C)CCCC(C)(C)O (configuration not stated)
inactive: [1] | [2] | [3] | [4] | [5]

CCCCCCO
inactive: [1] | [2] | [3] | [5]

O=C(O)c1ccccc1C(=O)O
inactive: [1] | [2] | [3] | [4] | [5]

CCCCCCCCCCN
inactive: [1] | [2] | [3] | [4] | [5]

COC(=O)CCCC(=O)OC
inactive: [1] | [2] | [3] | [4] | [5]

CCNc1cccc(C)c1
inactive: [1] | [2] | [3] | [4] | [5]

O=C1CCCC1
inactive: [1] | [2] | [3] | [5]

Cc1ccc2ncccc2c1
inactive: [2] | [3] | [4] | [5]
inactive and 13.8 µM (active): [1]

CC(C)c1cccc(C(C)C)c1
inactive: [1] | [2] | [3] | [4] | [5]

CCCCCC(=O)O
inactive: [1] | [2] | [3] | [4] | [5]

O=C(O)c1cc2ccccc2cc1O
inactive: [1] | [2] | [3] | [4] | [5]

COc1ccc(C)cc1N
inactive: [1] | [2] | [3] | [5]

OCc1cccc(Oc2ccccc2)c1
inactive: [1] | [2] | [3] | [4] | [5]

Clc1ccccn1
inactive: [1] | [2] | [3] | [4] | [5]

CCOC(=O)n1ccn(C)c1=S
inactive: [1] | [2] | [3] | [4] | [5]

O=C(O)CCCCCCCCC(=O)O
inactive: [1] | [2] | [3] | [4] | [5]

Nc1ccc(Cl)c(N)c1
active: [5] 68.6 µM
inactive: [1] | [2] | [3] | [4]

COC(=O)c1cccnc1
inactive: [1] | [2] | [3] | [5]

O=S(=O)(O)c1ccc(N=Nc2c(O)ccc3cc(S(=O)(=O)O)ccc23)cc1
inactive: [1] | [2] | [3] | [5]

NCCN1CCNCC1
inactive: [1] | [2] | [3] | [5]

O=C(O)c1ccc(C(=O)O)c(C(=O)O)c1
inactive: [1] | [2] | [3] | [5]

C[C@]12CC[C@@H]3c4ccc(O)cc4CC[C@H]3[C@@H]1C[C@@H](O)[C@@H]2O
inactive: [1] | [2] | [3] | [5]

CN(C)c1ccc(Cc2ccc(N(C)C)cc2)cc1
inactive: [1] | [2] | [3] | [5]

Cc1ccc([N+](=O)[O-])cc1S(=O)(=O)O
inactive: [1] | [2] | [3] | [5]

COc1ccc([N+](=O)[O-])cc1N
inactive: [1] | [2] | [3] | [5]

CC1(C)CC(N)CC(C)(CN)C1 (configuration not stated)
inactive: [1] | [2] | [3] | [5]

CC(=O)CC(C)(C)O
inactive: [1] | [2] | [3] | [5]

CNC(=O)Oc1ccc2c(c1)[C@]1(C)CCN(C)[C@@H]1N2C
inactive: [1] | [2] | [3] | [6] | [10]

CCOCCOCCOCCO
inactive: [1] | [2] | [3] | [5]

CN1C(=O)CC[C@H]1c1cccnc1
inactive: [1] | [2] | [3] | [6] | [10]

Reference: PubChem BioAssay (Tox21)
